Laboratory results: PubChem BioAssay (NCATS)
Records with an inconclusive call do not appear. Where a call stands in place of a potency, no number is given. Activity calls are given as the source filed them. The call rests on the fitted dose curve; in most records, active means well fitted inhibition curve with a large enough effect; inconclusive means small, poorly fitted or top-dose-only effect; inactive means no such curve, though single readings can be large or run the other way.
Potency means the concentration at half of the fitted maximal effect.

The compounds below were run against Retinaldehyde dehydrogenase 3 (Homo sapiens) (UniProt P47895) (assay: qHTS for Inhibitors of the Aldehyde Dehydrogenase Family (ALDH1A3) Confirmatory screens (AID 2061311; further: nearly all actives have a fitted effect of over 60% in size)). Conditions: ALDH inhibition qHTS; series mostly up to 46 µM.
For `Fc1cccc(Cc2noc(-c3nc(-c4ccccc4)no3)n2)c1`, the Potency was “inactive”. In the case of `Cc1ccc([S+](=O)([O-])c2nnn3c2nc(N2CCC(F)CC2)c2ccccc23)cc1`, the Potency is reported as “inactive”. With `Fc1cccc(Cc2noc(-c3nc(-c4ccc5c(c4)OCO5)no3)n2)c1` the Potency was “inactive”. In the case of `COc1ccccc1-c1cnc2n[nH]c(-c3ccccc3C)c2n1`, the Potency is reported as “inactive”. `O=C(CSc1nc(-c2ccco2)nc2cc(=O)[nH]n12)Nc1ccccc1Cl` was tested, and the Potency was “inactive”. With `Cn1c(Oc2cccc(Cl)c2)nc2c1c(=O)n(Cc1ccccc1Cl)c(=O)n2C` the Potency was 31.6 µM (active). For `O=C(NCc1ccc(F)cc1)c1nc(-c2ccc(Cl)nc2)c2cnccn12`, the Potency was “inactive”. With `Cc1nonc1OCCn1cc(-c2ccc(CO)o2)nn1` the Potency was “inactive”. For `Cn1ncc2c(C(=O)NCc3ccc(F)cc3)cc(-c3ccc(F)cc3)nc21`, the Potency was “inactive”. For `O=C(CCc1ccccc1)Nc1ccc([C@@H](O)[C@H]2COCC(=O)N2Cc2ccncc2)cc1`, the Potency was “inactive”. `Cn1ccc(Nc2ccc3nnc(-c4ccccn4)n3n2)n1` was tested, and the Potency was “inactive”. `COc1ccccc1-n1c(=O)c(C(=O)NC(C)C)nc2cccnc21` was tested, and the Potency was “inactive”. In the case of `Cc1cc2ncc(C(=O)NCCc3ccccc3F)cn2n1`, the Potency is reported as “inactive”. With `COc1cccc(-c2nccc3c(=O)cc(N4CCOCC4)oc23)c1` the Potency was “inactive”. In the case of `O=[S+]([O-])(c1ccccc1)c1nnn2c1nc(N1CCC(F)CC1)c1ccccc12`, the Potency is reported as “inactive”. With `Cc1ccc(Oc2nc3c(c(=O)n(Cc4ccccc4Cl)c(=O)n3C)n2C)cc1C` the Potency was “inactive”. With `Cc1cccc(-c2cccc(CN)c2)c1` the Potency was “inactive”. With `CN1Cc2nc(Nc3ccc(C(F)(F)F)cc3)ccc2OCC1=O` the Potency was 15.8 µM (active). For `O=S(=O)(c1ccccc1)c1nnn2c1nc(NC1CCCC1)c1ccccc12`, the Potency was “inactive”. In the case of `O=c1c2cnn(-c3ccc(Cl)cc3)c2ncn1Cc1cccc(C(F)(F)F)c1`, the Potency is reported as “inactive”. `COc1cccc(CCC(=O)NCc2nnc3c(-c4nc(C)no4)cccn23)c1` was tested, and the Potency was “inactive”. With `CCc1nn2c(=O)c(S(=O)(=O)Nc3cccc(F)c3)c(C)nc2s1` the Potency was “inactive”. In the case of `O=C(Nc1ccc([C@@H](O)[C@H]2COCC(=O)N2CCCc2ccccc2)cc1)C1CCC1`, the Potency is reported as “inactive”. For `CNC(=O)c1cccc(-c2ccc(C(C)(C)C#N)cc2)n1`, the Potency was 8.91 µM (active). `O=C(Nc1ccc([C@@H](O)[C@H]2COCC(=O)N2CCCc2ccccc2)cc1)c1ccco1` was tested, and the Potency was “inactive”. For `Cc1cc2nc3n(c(=O)c2n1CC(=O)Nc1ccc(Br)cc1F)CCC3`, the Potency was “inactive”. For `CCOC(=O)c1noc2ncnc(Nc3ccc(C)c(F)c3)c12`, the Potency was “inactive”. In the case of `CCOc1ccc(NC(=O)NCCCN2CCN(c3ccc(OC)cc3)CC2)cc1`, the Potency is reported as “inactive”. For `O=C(Cn1cnc2onc(-c3ccc(Cl)cc3)c2c1=O)Nc1ccc(F)cc1`, the Potency was “inactive”. With `Cc1ccc(NC(=O)CSc2nc3ncccc3[nH]2)cc1F` the Potency was “inactive”. For `N#Cc1cccc(C(=O)Nc2ccc3c(N4CCOCC4)ncnc3c2)c1`, the Potency was “inactive”. In the case of `CC(=O)NC(c1ccco1)c1cc(Cl)c2ccccc2c1O` (stereo not given), the Potency is reported as 11.3 µM (active). In the case of `Cc1cc(Br)ccc1NC(=O)CCNS(=O)(=O)c1cccc2nonc12`, the Potency is reported as “inactive”. For `COc1ccc(-c2nc3ccccc3c(=O)n2Cc2ccccc2)cc1OCc1ccc(NC(C)=O)cc1`, the Potency was 22.5 µM (active). `COc1ccc(CC(=O)Nc2ccc([C@H]3OCC(=O)N(Cc4ccccc4)[C@@H]3CO)cc2)cc1` was tested, and the Potency was “inactive”. With `COc1ccc(OC)c(-c2cc(-c3cccs3)nc3c(C)noc23)c1` the Potency was 12.6 µM (active). For `COc1ccc(Cl)cc1NC(=O)c1cc2nc(-c3ccc(C)cc3)cc(C(F)(F)F)n2n1`, the Potency was “inactive”. `O=C(Nc1ccc(Oc2ccccc2)cc1)c1ccc(F)c(S(=O)(=O)N2CCN(c3cccc(Cl)c3)CC2)c1` was tested, and the Potency was “inactive”. `COCCn1c(CNC(=O)c2cc([N+](=O)[O-])ccc2Cl)nc2cccnc21` was tested, and the Potency was “inactive”. In the case of `COc1ccc(C(=O)NCc2nnc3ccc(-c4ccccc4)nn23)c(C)c1`, the Potency is reported as “inactive”.
